According to the supplement of paper PMC10849652:
Of roughly 7,900 targets only a part is listed; those with a hit were picked by preference. About 0.6% of all pairs of compound and target were hits.

compound: Cc1cc(SCc2sc(-c3ccc(C(F)(F)F)cc3)nc2C)ccc1OCC(=O)O; assay: log2 fold change, soluble protein after heating vs DMSO (PISA); higher = thermal stabilisation; K562 cells, 10 uM, 30 min; active = over 0.2 and 3.5 SD of the protein, either way, in both replicates (recomputed)
How it was run: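 Soluble protein was defined as the supernatant after 21,000xg for 90 min. It came from K562 cells at 2×10^6 cells/mL given 10 μM compound for 30 min, heated in aliquots for 3 min across 48°C-58°C, pooled, and extracted in PBS with 0.5% NP-40 at 4°C, and was quantified by TMTpro 16plex LC-MS/MS with equalised channel sums. Thermal stability against control samples, from duplicates, is reported as log2 fold change.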

UniProt Q5JUR7, sequence (Q5JUR7 whole entry, looked up): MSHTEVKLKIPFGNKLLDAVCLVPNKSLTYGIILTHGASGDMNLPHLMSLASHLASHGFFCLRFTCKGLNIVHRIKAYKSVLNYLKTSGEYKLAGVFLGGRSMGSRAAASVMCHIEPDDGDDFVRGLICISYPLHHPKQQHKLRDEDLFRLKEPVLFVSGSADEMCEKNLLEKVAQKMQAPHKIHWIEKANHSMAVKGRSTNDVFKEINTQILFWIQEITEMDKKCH
UniProt Q8N5G0, sequence (Q8N5G0 whole entry, looked up): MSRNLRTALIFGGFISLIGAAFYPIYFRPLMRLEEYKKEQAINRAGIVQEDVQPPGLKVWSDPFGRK
UniProt Q92581, sequence (Q92581 whole entry, looked up): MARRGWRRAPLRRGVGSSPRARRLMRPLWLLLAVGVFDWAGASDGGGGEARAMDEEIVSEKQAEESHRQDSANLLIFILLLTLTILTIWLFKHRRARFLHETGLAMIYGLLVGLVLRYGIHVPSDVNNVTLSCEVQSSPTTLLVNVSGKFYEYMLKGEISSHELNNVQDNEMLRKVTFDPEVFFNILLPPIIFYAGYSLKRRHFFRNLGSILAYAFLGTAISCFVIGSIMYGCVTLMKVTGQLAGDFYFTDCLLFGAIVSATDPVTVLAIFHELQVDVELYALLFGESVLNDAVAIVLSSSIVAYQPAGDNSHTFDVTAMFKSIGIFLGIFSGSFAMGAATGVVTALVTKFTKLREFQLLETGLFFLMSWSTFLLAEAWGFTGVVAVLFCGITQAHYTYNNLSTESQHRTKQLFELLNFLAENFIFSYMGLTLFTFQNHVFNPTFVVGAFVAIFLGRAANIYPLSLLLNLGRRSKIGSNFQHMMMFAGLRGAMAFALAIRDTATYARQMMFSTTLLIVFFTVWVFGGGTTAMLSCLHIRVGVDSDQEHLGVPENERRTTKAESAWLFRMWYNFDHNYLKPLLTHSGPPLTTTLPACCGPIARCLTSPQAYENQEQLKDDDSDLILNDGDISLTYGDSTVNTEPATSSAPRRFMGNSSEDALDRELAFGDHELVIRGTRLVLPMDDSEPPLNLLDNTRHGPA
UniProt O60749, sequence (O60749 whole entry, looked up): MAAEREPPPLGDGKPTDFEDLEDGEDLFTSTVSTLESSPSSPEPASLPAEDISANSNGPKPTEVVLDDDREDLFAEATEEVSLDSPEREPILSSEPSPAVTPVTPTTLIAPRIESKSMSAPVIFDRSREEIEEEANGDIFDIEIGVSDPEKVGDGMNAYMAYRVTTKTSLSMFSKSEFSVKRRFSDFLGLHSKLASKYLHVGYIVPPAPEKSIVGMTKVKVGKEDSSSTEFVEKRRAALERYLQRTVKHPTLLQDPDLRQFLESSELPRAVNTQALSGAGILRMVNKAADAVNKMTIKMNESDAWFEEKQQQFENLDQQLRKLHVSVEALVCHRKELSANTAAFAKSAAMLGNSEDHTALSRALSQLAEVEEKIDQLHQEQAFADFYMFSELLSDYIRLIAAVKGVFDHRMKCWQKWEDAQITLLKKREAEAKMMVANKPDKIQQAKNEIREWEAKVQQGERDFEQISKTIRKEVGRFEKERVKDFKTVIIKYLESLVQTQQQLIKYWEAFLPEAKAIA
UniProt P78383, sequence (P78383 whole entry, looked up): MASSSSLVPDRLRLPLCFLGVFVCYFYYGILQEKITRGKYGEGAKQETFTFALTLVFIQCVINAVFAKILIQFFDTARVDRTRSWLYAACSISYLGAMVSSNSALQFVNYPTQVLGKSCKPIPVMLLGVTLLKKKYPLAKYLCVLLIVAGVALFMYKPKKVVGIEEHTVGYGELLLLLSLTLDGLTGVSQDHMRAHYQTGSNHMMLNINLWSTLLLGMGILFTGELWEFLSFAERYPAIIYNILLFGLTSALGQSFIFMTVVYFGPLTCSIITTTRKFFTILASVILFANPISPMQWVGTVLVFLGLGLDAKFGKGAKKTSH
UniProt Q5VWP2, sequence (Q5VWP2 whole entry, looked up): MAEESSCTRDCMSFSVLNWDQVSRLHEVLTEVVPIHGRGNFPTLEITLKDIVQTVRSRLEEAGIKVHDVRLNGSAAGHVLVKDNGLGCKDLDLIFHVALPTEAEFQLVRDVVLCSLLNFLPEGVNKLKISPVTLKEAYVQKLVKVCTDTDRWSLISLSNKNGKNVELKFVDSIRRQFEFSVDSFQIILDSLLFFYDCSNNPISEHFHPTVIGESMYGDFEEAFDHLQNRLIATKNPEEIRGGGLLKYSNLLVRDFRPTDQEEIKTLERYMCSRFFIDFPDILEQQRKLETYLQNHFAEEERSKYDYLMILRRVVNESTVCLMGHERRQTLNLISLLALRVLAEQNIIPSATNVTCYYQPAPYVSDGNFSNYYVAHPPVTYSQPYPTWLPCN
UniProt P20226, sequence (P20226 whole entry, looked up): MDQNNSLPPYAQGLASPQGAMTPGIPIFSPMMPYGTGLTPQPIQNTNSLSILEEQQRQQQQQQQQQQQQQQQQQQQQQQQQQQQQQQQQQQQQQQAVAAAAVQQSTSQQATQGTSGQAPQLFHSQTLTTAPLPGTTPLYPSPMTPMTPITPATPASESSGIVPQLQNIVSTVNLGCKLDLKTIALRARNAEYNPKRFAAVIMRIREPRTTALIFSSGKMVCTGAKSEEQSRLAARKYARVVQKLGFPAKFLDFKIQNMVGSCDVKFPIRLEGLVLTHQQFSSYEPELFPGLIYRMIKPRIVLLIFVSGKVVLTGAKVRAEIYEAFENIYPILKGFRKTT
UniProt Q8N9U0, sequence (Q8N9U0 whole entry, looked up): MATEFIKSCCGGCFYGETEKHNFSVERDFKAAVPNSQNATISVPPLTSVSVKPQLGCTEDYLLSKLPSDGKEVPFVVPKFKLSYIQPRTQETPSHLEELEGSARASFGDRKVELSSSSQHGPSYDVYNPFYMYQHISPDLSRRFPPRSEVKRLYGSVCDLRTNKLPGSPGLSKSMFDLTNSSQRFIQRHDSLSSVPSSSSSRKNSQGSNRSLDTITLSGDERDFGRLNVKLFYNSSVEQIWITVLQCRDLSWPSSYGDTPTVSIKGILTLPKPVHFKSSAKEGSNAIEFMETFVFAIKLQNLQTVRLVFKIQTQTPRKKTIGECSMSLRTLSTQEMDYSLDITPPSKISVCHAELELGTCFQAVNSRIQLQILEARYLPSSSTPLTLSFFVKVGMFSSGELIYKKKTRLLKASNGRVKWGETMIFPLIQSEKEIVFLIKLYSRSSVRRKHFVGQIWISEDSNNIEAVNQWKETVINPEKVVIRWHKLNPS
UniProt Q9Y5J6, sequence (Q9Y5J6 whole entry, looked up): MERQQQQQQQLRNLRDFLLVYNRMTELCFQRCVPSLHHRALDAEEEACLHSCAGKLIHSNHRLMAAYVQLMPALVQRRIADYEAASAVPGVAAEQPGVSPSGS
UniProt O76062, sequence (O76062 whole entry, looked up): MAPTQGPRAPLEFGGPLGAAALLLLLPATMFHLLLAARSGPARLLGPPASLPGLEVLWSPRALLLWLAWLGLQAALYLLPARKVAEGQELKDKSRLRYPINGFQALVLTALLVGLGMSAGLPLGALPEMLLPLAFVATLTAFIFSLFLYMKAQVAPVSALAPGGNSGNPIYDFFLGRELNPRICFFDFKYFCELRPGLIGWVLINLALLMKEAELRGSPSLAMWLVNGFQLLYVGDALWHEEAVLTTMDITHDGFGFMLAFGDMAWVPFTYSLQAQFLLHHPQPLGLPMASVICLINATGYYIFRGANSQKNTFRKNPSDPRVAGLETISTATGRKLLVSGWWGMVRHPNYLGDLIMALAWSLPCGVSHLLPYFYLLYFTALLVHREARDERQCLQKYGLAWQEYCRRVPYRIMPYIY
UniProt Q8N357, sequence (Q8N357 whole entry, looked up): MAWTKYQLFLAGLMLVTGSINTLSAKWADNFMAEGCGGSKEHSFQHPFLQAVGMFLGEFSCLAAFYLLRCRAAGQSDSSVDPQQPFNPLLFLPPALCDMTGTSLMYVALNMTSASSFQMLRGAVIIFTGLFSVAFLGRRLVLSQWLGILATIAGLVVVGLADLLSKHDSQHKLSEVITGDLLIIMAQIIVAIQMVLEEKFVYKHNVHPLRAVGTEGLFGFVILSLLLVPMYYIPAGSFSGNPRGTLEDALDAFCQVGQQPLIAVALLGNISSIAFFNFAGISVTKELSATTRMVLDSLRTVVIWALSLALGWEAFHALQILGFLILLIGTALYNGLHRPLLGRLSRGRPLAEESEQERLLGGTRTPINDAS
UniProt Q12824, sequence (Q12824 whole entry, looked up): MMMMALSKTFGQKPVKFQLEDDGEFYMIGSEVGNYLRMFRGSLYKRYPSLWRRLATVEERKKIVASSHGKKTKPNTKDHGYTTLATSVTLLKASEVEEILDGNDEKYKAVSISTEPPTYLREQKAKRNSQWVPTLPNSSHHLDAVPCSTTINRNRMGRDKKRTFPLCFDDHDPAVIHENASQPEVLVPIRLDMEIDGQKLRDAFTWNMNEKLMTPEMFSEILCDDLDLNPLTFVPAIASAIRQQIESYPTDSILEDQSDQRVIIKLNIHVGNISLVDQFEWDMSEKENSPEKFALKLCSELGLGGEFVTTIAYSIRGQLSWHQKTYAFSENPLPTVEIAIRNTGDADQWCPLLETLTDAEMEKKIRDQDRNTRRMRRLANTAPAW
UniProt Q969X1, sequence (Q969X1 whole entry, looked up): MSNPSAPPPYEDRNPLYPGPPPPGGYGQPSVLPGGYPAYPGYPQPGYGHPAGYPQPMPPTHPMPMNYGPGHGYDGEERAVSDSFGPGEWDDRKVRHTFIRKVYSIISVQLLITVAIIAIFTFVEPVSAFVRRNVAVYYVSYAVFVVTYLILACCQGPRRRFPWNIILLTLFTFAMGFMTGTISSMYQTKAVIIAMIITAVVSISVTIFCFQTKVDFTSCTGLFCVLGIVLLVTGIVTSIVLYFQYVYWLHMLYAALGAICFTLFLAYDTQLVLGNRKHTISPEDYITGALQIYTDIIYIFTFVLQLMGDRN

log2 fold change, inactive:
SLC35B1 isoform 2 (UniProt P78383) 0, SNX2 isoform 2 (UniProt O60749) -0.029, SMPD4 isoform 2 (UniProt Q9NXE4) 0.09, TC2N (UniProt Q8N9U0) -0.072, SLC8B1 (UniProt Q6J4K2) -0.073, SNRK (UniProt Q9NRH2) -0.067, SSB (UniProt E7ERC4) 0.337, SLC9A6 isoform 3 (UniProt Q92581) -0.137, SRCAP (UniProt Q6ZRS2) -0.035, TENT5C (UniProt Q5VWP2) 0.174, THAP9 (UniProt Q9H5L6) -0.245, TBP (UniProt P20226) -0.098, SREBF1 isoform 4 (UniProt P36956) 0.089, SMARCB1 (UniProt Q12824) 0.097, SYK (UniProt P43405) 0.405, TIMM10B (UniProt Q9Y5J6) -0.161, SLC35F6 (UniProt Q8N357) -0.219, TEX30 (UniProt Q5JUR7) 0.067, TM7SF2 (UniProt O76062) 0.028, SMIM20 isoform 2 (UniProt Q8N5G0) -0.068, TMBIM1 (UniProt Q969X1) -0.026, SP2 (UniProt Q02086) 0.125
